From PubChem BioAssay (NCATS)
Inconclusive results are not listed. The source made the active and inactive calls. Unless noted, calls follow the shape of the dose curve; as a rule, active = well fitted curve in the direction sought with a large enough effect; inconclusive = small, poorly fitted or top-dose-only effect, or another doubt; inactive = no such curve, though single readings can be large; an effect the other way counts as inactive or inconclusive.

Key:
[1] = qHTS assay for measurement of the activity of small molecule inhibitors on Zika virus induced Caspase-3 activity in human iPSC derived neural progenitor cells (hNPCs) (AID 1224857); also: % of control where 0% means no effect; nearly all actives have a fitted effect of over 65% in size
In short: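 Human iPSC-derived neural progenitor cells pretreated 1 hr with compounds, then infected with Zika virus (2 FFU/cell) for 6 hours at 37 C. Caspase-3/7 measured by Caspase-Glo luminescence; % inhibition calculated from induction scaled to uninfected (0%) and infected (100%) wells.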

[2] = qHTS assay for measurement of the activity of small molecule inhibitors on Zika virus induced Caspase-3 activity in human astrocytoma cells (AID 1224859);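 also: plate controls were ZIKV-infected untreated cells for no effect and uninfected cells for full effect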
In short: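 SNB-19 astrocytoma cells, 250/well, pretreated 1 h with compounds, then Zika virus at 2 FFU/cell for 6 h at 37 C; Caspase-Glo 3/7 luminescence after 30 min; percent inhibition normalised to uninfected and infected controls.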

[3] = qHTS assay to identify small molecule inhibitors of chordoma cells - UCH-1 (AID 1259355); also: nearly all actives have a fitted effect of over 55% in size; also: potency is read from the fitted curve at half-maximal effect; series mostly up to about 46 µM
In short: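 A 48hr growth-inhibition format: each drug tested at 15 concentrations together with added auranofin, camptothecin, doxorubicin, rubitecan and topotecan, with cell viability quantified as CellTiter-Glo luminescence.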

[4] = qHTS assay to identify small molecule inhibitors of chordoma cells - UCH-2 (AID 1259356); also: series mostly up to about 46 µM; % is scaled to controls: 0 for no effect and ±100 for the full control effect
[5] = P-glycoprotein substrates identified in KB-8-5-11 adenocarcinoma cell line, qHTS therapeutic library screen (AID 1346987); also: nearly all actives have a fitted effect of over 65% in size; also: potency is read from the fitted curve at half-maximal effect
In short: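 Compounds are pinned in dose-response onto KB-8-5-11 cells (500 cells/well, colchicine-free medium) and left 72 h at 37 degree C. CellTiter-Glo luminescence then yields AC50 values.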

[6] = NS1 protein of Zika virus - qHTS assay to identify small molecule inhibitors in human HEK 293 cells (AID 1347053);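 also: series mostly up to about 46 µM; plate controls were infected untreated cells for no effect and uninfected cells for full effect; nearly all actives have a fitted effect of over 55% in size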
In short: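 TR-FRET signal from two anti-ZIKV NS1 antibodies quantified NS1 in HEK 293 cells 24 h after MR766 infection at MOI = 0.5; compounds were added 1 h before virus. Uninfected cells and infected cells defined the NS1 normalization range.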

[7] = Natriuretic polypeptide receptor (hNpr1) antagonism - Pilot counterscreen GloSensor control cell line (AID 1347045; calls by dose curve; also: series mostly up to about 38 µM; % is scaled to controls: 0 for no effect and ±100 for the full control effect)
In short: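 Control counterscreen: luciferase cGMP-biosensor HEK293 cells (no Npr1) received compound for 30 min at room temperature after GloSensor substrate loading. Luminescence was measured before and 20 min after soluble guanylyl cyclase activation by 50 uM nitroprusside.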

NCCC(O)(P(=O)(O)O)P(=O)(O)O
inactive: outcome [1] | outcome [2] | Potency [3] | Potency [4]

NC(=O)c1cc[n+](CC2=C(C(=O)[O-])N3C(=O)[C@@H](NC(=O)Cc4cccs4)[C@H]3SC2)cc1
inactive: outcome [1] | outcome [2] | Potency [3] | Potency [4]

COc1cc(NS(C)(=O)=O)ccc1Nc1c2ccccc2nc2ccccc12
inactive: outcome [1] | outcome [2]
active: Potency [3] 28.2 µM

O=C(OCC(O)CO)c1ccccc1Nc1ccnc2cc(Cl)ccc12 (stereo not drawn)
inactive: outcome [1] | outcome [2] | Potency [3] | Potency [4]

O=C(OCCOCCO)c1ccccc1Nc1cccc(C(F)(F)F)c1
inactive: outcome [1] | outcome [2] | Potency [3] | Potency [4] | Potency [5] | Potency [6]

CCN(CC)CCOC(=O)C(c1ccccc1)C1CCCCC1 (stereo not drawn)
inactive: outcome [1] | outcome [2] | Potency [3] | Potency [4] | Potency [5] | Potency [6]

c1ccc(CNCCNCc2ccccc2)cc1
inactive: outcome [1] | outcome [2] | Potency [3] | Potency [4] | Potency [5] | Potency [6]

C=C1C(=C/C=C2\CCC[C@]3(C)[C@@H]([C@H](C)/C=C/[C@@H](O)C4CC4)CC[C@@H]23)C[C@@H](O)C[C@@H]1O
inactive: outcome [1] | outcome [2] | Potency [3] | Potency [4] | Potency [6]
active: Potency [5] 8.2 µM

CCCCCC=CCC=CCCCCCCCC(=O)OCC
inactive: outcome [1] | outcome [2] | Potency [3] | Potency [4] | Potency [5] | Potency [6]

C[C@]12CCC(=O)C=C1[C@@H]1C[C@@H]1[C@H]1[C@@H]3[C@@H]4C[C@@H]4[C@@]4(CCC(=O)O4)[C@@]3(C)CC[C@@H]12
inactive: outcome [1] | outcome [2] | Potency [3] | Potency [4] | Potency [6]
active: Potency [5] 4.11 µM

Cc1cc(N)c2cc(NC(=O)Nc3ccc4nc(C)cc(N)c4c3)ccc2n1
inactive: outcome [1] | outcome [2] | Potency [3] | Potency [4] | Potency [5] | Potency [6]

CC(=O)Nc1c(I)cc(I)c(C(=O)O)c1I
inactive: outcome [1] | outcome [2] | Potency [3] | Potency [4] | Potency [5] | Potency [6]

CCCCN1CCCC1C(=O)Nc1c(C)cc(C)cc1C (stereo not drawn)
inactive: outcome [1] | outcome [2] | Potency [3] | Potency [4] | Potency [5] | Potency [6]

Nc1ccc(/C=C/c2ccc(N)cc2S(=O)(=O)O)c(S(=O)(=O)O)c1
inactive: activity change, negative = inhibition [1] -14.7% [at 0.568 µM] | activity change, negative = inhibition [2] -3.2% [at 0.568 µM] | Potency [3] | Potency [4] | Potency [5] | activity change, negative = inhibition [6] -8.83% [at 0.593 µM]

C[C@]12C=CC(=O)C=C1CC[C@@H]1[C@@H]2[C@@H](O)C[C@@]2(C)[C@H]1CC[C@]2(O)C(=O)CO
inactive: outcome [1] | outcome [2] | Potency [3] | Potency [4] | Potency [5] | Potency [6]

CC(C)N=C(N)/N=C(\N)Nc1ccc(Cl)cc1
inactive: outcome [1] | outcome [2] | Potency [3] | Potency [4] | Potency [5] | Potency [6]

CCN1CCN(c2cc3c(cc2F)c(=O)c(C(=O)O)cn3C2CC2)CC1
inactive: outcome [1] | outcome [2] | Potency [3] | Potency [4] | Potency [5] | Potency [6]

CCN1CCCC1=O
inactive: outcome [1] | outcome [2] | Potency [3] | Potency [4] | Potency [5] | Potency [6]

CC(=O)OCC(=O)NCCCOc1cccc(CN2CCCCC2)c1
inactive: outcome [1] | outcome [2] | Potency [3] | Potency [4] | Potency [6]

COc1cc2c(cc1OC)C(=O)C(CC1CCN(Cc3ccccc3)CC1)C2 (stereo not drawn)
inactive: outcome [1] | outcome [2] | Potency [3] | Potency [4] | Potency [6]
active: Potency [5] 8.2 µM

Cc1c(C)n(Cc2ccccc2)c2ccc(C(=O)OCCN(C)C)cc12
inactive: outcome [1] | outcome [2] | Potency [3] | Potency [4] | Potency [6]
active: Potency [5] 23.1 µM

c1ccc(OCc2ccc(CCCN3CCOCC3)cc2)cc1
inactive: outcome [1] | outcome [2] | Potency [3] | Potency [4] | Potency [6]

CN=C(NC#N)NCCSCc1csc(N=C(N)N)n1
inactive: outcome [1] | outcome [2] | Potency [3] | Potency [4] | Potency [5] | Potency [6]

CCCSS/C(CCO)=C(\C)N(C=O)Cc1cnc(C)nc1N
inactive: outcome [1] | outcome [2] | Potency [3] | Potency [4] | Potency [5] | Potency [6]

C/C=C/c1ccc(OC)cc1
inactive: outcome [1] | outcome [2] | Potency [3] | Potency [4] | Potency [5] | Potency [6]

O=C(CCN1CCC(c2ccccc2)C1)c1ccc2c(c1)OCCO2 (stereo not drawn)
inactive: outcome [1] | outcome [2] | Potency [3] | Potency [4] | Potency [5] | Potency [6]

Cc1ccc(O)c2ncccc12
inactive: outcome [1] | outcome [2] | Potency [3] | Potency [4] | Potency [5] | Potency [6]

CCCn1c(=O)[nH]c(=O)c2[nH]cnc21
inactive: outcome [1] | outcome [2] | Potency [3] | Potency [4] | outcome [7] | Potency [6]

CC[C@H](C)C(=O)O[C@H]1CCC=C2C=C[C@H](C)[C@H](CC[C@@H]3C[C@@H](O)CC(=O)O3)[C@H]21
inactive: outcome [1] | outcome [2] | Potency [3] | Potency [4] | outcome [7] | Potency [6]
